SW480 rereplic – DNA re-replication induction in SW480 cells; Potency, µM (top dose mostly 46.1 µM), most hits filed as activators; SW480 DNA re-replication, Hoechst DNA content imaging, 48 h; AID 624297; hit rate 1.8% among 340,000; further: nearly all actives have a fitted effect of over 55% in size
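Treated cells incubate 48 hr (37 C, 5% CO2), are stained 40 min with Hoechst, and nuclear fluorescence is enumerated; a rise in nuclei with high DNA signal marks re-replication.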
KB-V1 cytotox – kills drug-selected multidrug resistant KB-V1 cells; KB-V1 MDR cells viability, CellTiter-Glo, 72 h; Potency, µM (titrated, usually from 46.1 µM), usual class: cytotoxic; hit rate 3.4% among 400,000; AID 1347076; further: nearly all actives have a fitted effect of over 60% in size
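Cytotoxicity via CellTiter-Glo luminescence after 72 h compound exposure at 37 degrees C. Cells: drug-selected KB-V1 line, DMEM phenol-red free plus 10% FBS. Compounds tested at multiple concentrations; normalized data fitted to concentration-effect curves.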
MCF10A rerep – DNA re-replication induction in MCF 10a cells; MCF 10A DNA re-replication, Hoechst nuclear intensity, 48 h; hit rate 2.9% among 350,000; Potency, µM (top dose mostly 46.1 µM), actives largely listed as activators; further: nearly all actives have a fitted effect of over 50% in size
IL-1B inflam inh – blocks inflammasome-driven IL-1 beta release; THP-1 LPS/ATP IL-1B secretion, AlphaLISA, 16 h; hits give low values; activity change, % at 57.5 µM; hit rate 4.7% among 360,000; AID 743279; in the data active means activity change below about -50%; inconclusive means mostly about -30% to -49%
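THP-1 cells pretreated 1 hr with compounds (up to 57.5 uM final), then stimulated with LPS (250 ng/mL final) plus ATP (1.25 mM final); secreted IL-1B measured by AlphaLISA after 16 hr, decreased signal indicating inhibition.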
KB-3-1 cytotox – KB-3-1 parental cell cytotoxicity; hit rate 1.4% among 400,000; Potency, µM (top dose mostly 46.1 µM), most hits filed as cytotoxic; AID 1347075; KB-3-1 viability, CellTiter-Glo ATP luminescence, 72 h; further: nearly all actives have a fitted effect of over 60% in size
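Multi-concentration cytotoxicity screen in KB-3-1 cells grown in DMEM lacking phenol red with 10% FBS. After 72 h at 37 °C with compound, ATP-dependent luminescence was recorded.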
Large screens that a line does not name were inactive. Compounds with a hit are over-represented: about 9.9% of the library has one in this group of screens. Unless noted, the call rests on the fitted dose curve; in most records, active means well fitted curve in the direction sought with a large enough effect; inconclusive means small, poorly fitted or top-dose-only effect, or another doubt; inactive means no such curve, though single readings can be large; an effect the other way counts as inactive or inconclusive.

O=C(c1ccccc1Cc1ccccc1)N1CCN(S(=O)(=O)c2ccccc2Br)CC1	KB-V1 cytotox inconclusive, MCF10A rerep inconclusive, IL-1B inflam inh -61
CCCn1nc(NC(=O)CC)c2cc3cccc(C)c3nc21	SW480 rereplic 16µM
CN1C(=O)N(C)C(c2cccc([N+](=O)[O-])c2)C2=C1CCCC2=O (stereo not drawn)	none
CCn1c(N2CCN(CC(=O)c3c(C)n(C)c4ccccc34)CC2)nc2c1c(=O)[nH]c(=O)n2C	SW480 rereplic inconclusive, IL-1B inflam inh -70.7
Cc1ccsc1C(=O)N1CCCC(CO)(Cc2ccccc2F)C1 (stereo not drawn)	none
CCn1c(CNc2cccc(Cl)c2)nnc1SCC(=O)OC1CCCCC1	none
CN(CC(=O)NCC(=O)Nc1ccc(F)cc1)CC(=O)Nc1ccc(Cl)c(C(F)(F)F)c1	KB-V1 cytotox inconclusive, IL-1B inflam inh -71.8
O=C(NC1CCN(Cc2ccccc2)CC1)C12CC3CC(CC(C3)C1)C2	KB-V1 cytotox 25.9µM
COc1ccc2nc3sc(C(=O)N4CCN(c5ccc(F)cc5)CC4)cc3cc2c1	none (no result: SW480 rereplic, MCF10A rerep, IL-1B inflam inh)
S=C(NCc1ccccc1)NC1CCCc2ccccc21 (stereo not drawn)	KB-V1 cytotox inconclusive, IL-1B inflam inh -57
COc1ccc(/C=C/C(=O)NC(=S)Nc2ccccc2)cc1OC	SW480 rereplic 18µM
COc1ccc(N2CCN(C(=O)CSc3nnc4n3C(C)(C)Cc3ccccc3-4)CC2)cc1	KB-V1 cytotox 5.2µM, KB-3-1 cytotox inconclusive
Cc1ccc(NC(=O)CSc2nnc(-c3nnn(-c4ccc(F)cc4)c3C)o2)cc1Br	none (no result: SW480 rereplic, MCF10A rerep, IL-1B inflam inh)
CCC(Sc1nc2ccncc2[nH]1)C(=O)Nc1cc(Cl)ccc1C (stereo not drawn)	none
Cc1cc(C)c(NC(=S)NC(NC(=O)c2ccccc2)C(Cl)(Cl)Cl)c(C)c1 (stereo not drawn)	SW480 rereplic inconclusive, KB-V1 cytotox inconclusive, IL-1B inflam inh -75, KB-3-1 cytotox inconclusive
CCn1c(SCc2ccccc2C)nc(=O)c2c(C(=O)OC)cc(C3CC3)nc21	none (no result: SW480 rereplic, MCF10A rerep, IL-1B inflam inh)
COc1ccc(Cl)cc1NC(=O)Nc1ccc(C(=O)N2CCOCC2)cc1	IL-1B inflam inh -63 (no result: KB-V1 cytotox, KB-3-1 cytotox)
Nc1nc2n(n1)C(c1cccs1)CC(c1ccc(F)cc1)N2 (stereo not drawn)	none
Cc1c(Cl)cccc1NC(=S)NC1CCN(C(C)C)CC1	SW480 rereplic inconclusive, KB-V1 cytotox inconclusive, MCF10A rerep inconclusive
O=C(O)Cc1ccc(NC(=O)C(c2ccccc2)c2ccccc2)cc1	none
CC(C)(C)OC(=O)N(Cc1ccccc1)Cc1ccccc1OCc1cccc(NC(=O)C2CCC2)c1	MCF10A rerep inconclusive, KB-3-1 cytotox inconclusive
COc1ccccc1NC(=O)/C(=C/c1cccc([N+](=O)[O-])c1)c1ccccc1	KB-V1 cytotox 5.8µM, MCF10A rerep inconclusive
O=C(O)c1cn(C2CC2)c2cc(N3CCNCC3)c(F)cc2c1=O	none (no result: KB-V1 cytotox, IL-1B inflam inh, KB-3-1 cytotox)
Fc1ccc(Nc2c3c(nc4ccccc24)CCC3)cc1	SW480 rereplic inconclusive, IL-1B inflam inh -96, KB-3-1 cytotox inconclusive
O=C(CCNC(=O)c1ccc(Br)cc1)NC1CCCCCC1	KB-V1 cytotox 16µM
CN(C)c1ccc(CN(C(=O)C2COc3ccccc3O2)C2CCS(=O)(=O)C2)cc1 (stereo not drawn)	KB-V1 cytotox 18.4µM, MCF10A rerep inconclusive
COc1cccc2cc(C(=O)N3CC(C)OC(C)C3)c(=O)oc12 (stereo not drawn)	none
CCOc1cc(S(=O)(=O)NC2CCCC2)ccc1Cl	none
O=C(c1cnsn1)N1CCC(CO)(Cc2ccc(Cl)cc2)CC1	none
Cc1cc(C(=O)CSc2nnc(-c3ccc(F)cc3)o2)c(C)n1CC1COc2ccccc2O1 (stereo not drawn)	MCF10A rerep 16.4µM
O=C(N/N=C/c1ccc(F)cc1)c1c(O)c2ccccc2[nH]c1=O	KB-V1 cytotox 10.3µM, MCF10A rerep inconclusive, KB-3-1 cytotox inconclusive (no result: SW480 rereplic)
O=C(NNc1nc2cc3c(cc2s1)OCO3)c1ccc(F)cc1	KB-V1 cytotox inconclusive
COc1ccc(CCNC(=O)c2ccc(CSc3ccccc3)o2)cc1	KB-V1 cytotox inconclusive, IL-1B inflam inh -59
CCOC(=O)c1sc2nc(N3CCOCC3)c3c(c2c1N)CCCC3	none
O=C1NCCN(Cc2cccc(Oc3ccccc3)c2)C1CC(=O)N1CCCO1 (stereo not drawn)	none
CCOc1ccc(C2CC(=O)c3c([nH]c(C(=O)OCCOc4ccccc4)c3C)C2)cc1 (stereo not drawn)	none (no result: SW480 rereplic, MCF10A rerep, IL-1B inflam inh)
CCOc1cc(C2c3c(oc4cc(C)c(Cl)cc4c3=O)C(=O)N2Cc2ccco2)ccc1O (stereo not drawn)	KB-V1 cytotox 1.8µM, MCF10A rerep inconclusive, KB-3-1 cytotox inconclusive
O=c1cc(CNc2cc(C(F)(F)F)cc(C(F)(F)F)c2)nc2sccn12	KB-V1 cytotox 26µM, MCF10A rerep inconclusive, IL-1B inflam inh -71, KB-3-1 cytotox 23µM
CCC(C)[C@@H]1NC(=O)N(CCCN2CCCC2=O)C1=O (stereo partly drawn)	none
COc1ccc(C)cc1NC(=O)c1cc(C2CC2)nc2c1c(C)nn2C1CCS(=O)(=O)C1 (stereo not drawn)	KB-V1 cytotox 4.6µM
Cc1ccccc1NC(=O)c1ccc(Nc2c([N+](=O)[O-])cc([N+](=O)[O-])c3ccccc23)cc1	KB-V1 cytotox 16µM
Cc1ccc(C(=O)N2CCN(Cc3ccccc3)CC2)o1	none
Cc1ccc(C)c(N2CC(C(=O)Nc3cc(C)on3)CC2=O)c1 (stereo not drawn)	none
COc1ccc(C2=C(C=C(C#N)C#N)C(c3ccccc3C)c3ccccc3O2)cc1OC (stereo not drawn)	SW480 rereplic inconclusive, KB-V1 cytotox 15µM
COc1ccc(C(=O)Nc2ccc(C(=O)c3ccccc3)cc2)cc1	KB-V1 cytotox inconclusive
CCOc1ccccc1NC(=O)CSc1nc2c(oc3ccccc32)c(=O)n1-c1ccc(F)cc1	none (no result: SW480 rereplic, MCF10A rerep, IL-1B inflam inh)
COc1ccc(CCn2c(C)cc(C(=O)CCl)c2C)cc1OC	SW480 rereplic 5.8µM, KB-V1 cytotox inconclusive, MCF10A rerep 6.51µM, IL-1B inflam inh -100.5, KB-3-1 cytotox inconclusive
CC(=O)c1cc2c(cc1N/C(=N/S(=O)(=O)c1ccc(C)cc1)c1ccc(F)cc1)OCO2	none (no result: SW480 rereplic, MCF10A rerep, IL-1B inflam inh)
O=C(NC1CCCCCCC1)c1cc(COc2ccc3ncccc3c2)on1	KB-V1 cytotox 1.84µM, IL-1B inflam inh inconclusive, KB-3-1 cytotox 2.59µM
